This is part of a sample that, as a whole, favours compounds with a hit. Of some 83,000 tested, about 20% had one in any assay.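 Single-dose data. Exposure time 48 hours. Values below 10 considered active.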 A number with no mark means an inactive call. Activity calls are given as the source filed them.

Eight compounds from PubChem BioAssay (NCI) can be followed below.

Some test systems named below: HCT-15 colon; HT29 colon; SNB-75 CNS; SNB-19 CNS; U251 CNS; PC-3 prostate; SK-MEL-5 melanoma; UACC-62 melanoma; LOX IMVI melanoma; SK-MEL-28 melanoma; SK-MEL-2 melanoma; SN12C renal; UO-31 renal; TK-10 renal; ACHN renal; A498 renal; MOLT-4 leukemia; CCRF-CEM leukemia; CAKI-1 renal.
Assay in all cases: NCI-60 one-dose screen, 48 h (100 = growth as untreated, 0 = no growth, -100 = all killed)
Conditions in all cases: 10 µM unless noted

Turning to `CCOC(=O)C(C(=O)OCC)C1CCCCC1`, the growth in the assay on HCT-15 colon was 99%; with HT29 colon, 102%; in the assay on SNB-75 CNS, 87.6%; in the assay on SNB-19 CNS, 102%; in the assay on U251 CNS it was 86%; in the assay on PC-3 prostate, 94.3%. For the same compound, the growth was 109% with SK-MEL-5 melanoma; 99.2% with UACC-62 melanoma; 110% in the assay on LOX IMVI melanoma; 106% in the assay on SK-MEL-28 melanoma; 110% in the assay with SK-MEL-2 melanoma; 106% with SN12C renal. Besides, the growth is 91.8% with UO-31 renal; 101% in the assay with TK-10 renal; 102% with ACHN renal; 107% with A498 renal; 102% in the assay with MOLT-4 leukemia.

For `Nc1nc2c(nnn2Cc2ccc(Cl)c(Cl)c2)c(=O)[nH]1`, the growth was 98.7% with HCT-15 colon; 100% with HT29 colon; 90.5% in the assay on SNB-75 CNS; 95.1% in the assay with SNB-19 CNS; 96.6% in the assay with U251 CNS; 79.3% with PC-3 prostate. The growth in the assay on SK-MEL-5 melanoma is 107%; in the assay with UACC-62 melanoma, 73.9%; with LOX IMVI melanoma, 93.9%; in the assay on SK-MEL-28 melanoma it was 111%; in the assay with SK-MEL-2 melanoma, 90.1%; with SN12C renal, 89.9%. Besides, the growth with UO-31 renal is 69.2%; in the assay with TK-10 renal it was 103%; in the assay with ACHN renal it was 92.4%; in the assay on A498 renal it was 85.5%; with CCRF-CEM leukemia, 81.2%; in the assay on MOLT-4 leukemia, 93.8%.

Regarding `COc1cccc(C=Nc2cc(C(C)C)c(O)cc2C)c1O`, the growth was 96% in the assay with HCT-15 colon; 103% with HT29 colon; 88.3% in the assay on SNB-75 CNS; 93.2% in the assay with SNB-19 CNS; 96% with U251 CNS; 92.8% in the assay on PC-3 prostate. Moreover, the growth in the assay on SK-MEL-5 melanoma is 104%; in the assay on UACC-62 melanoma it was 91.9%; in the assay on LOX IMVI melanoma it was 94.8%; in the assay on SK-MEL-28 melanoma, 116%; in the assay on SK-MEL-2 melanoma it was 102%; with SN12C renal, 95%. The growth with UO-31 renal was 72.4%; in the assay on TK-10 renal, 99.8%; in the assay on ACHN renal, 100%; in the assay on A498 renal, 75.7%; with CCRF-CEM leukemia it was 35%; with MOLT-4 leukemia, 98.2%.

`CC[C@@H](C)/C=C(C)/C=C/C(=O)c1c(O)c(-c2ccc(O)cc2)cn(OC2CC(=O)CCC(C)OC(=O)CC2O)c1=O` (some centres undefined): the growth in the assay with HCT-15 colon is 26.8%; in the assay with HT29 colon, 29.5%; in the assay with SNB-75 CNS, 18%; in the assay with SNB-19 CNS, 22.9%; in the assay on U251 CNS, 11.1%; with PC-3 prostate, 34%. Also, the growth with SK-MEL-5 melanoma is -22.7% (active); in the assay on UACC-62 melanoma, -13.1% (active); in the assay with LOX IMVI melanoma, 2.2% (active); in the assay on SK-MEL-28 melanoma, 34%; with SK-MEL-2 melanoma, 19.8%; in the assay with SN12C renal, 17.5%. In addition, the growth is -15.5% (active) in the assay with UO-31 renal; 43.1% with TK-10 renal; 0.984% (active) in the assay on ACHN renal; 28.7% with A498 renal; 2.11% (active) with CCRF-CEM leukemia; 6.27% (active) in the assay with MOLT-4 leukemia.

In the case of `COc1ccc(NC(=O)[C@@H]2C[C@H]2c2ccccc2)c(C(N)=O)c1`, the growth was 89.5% in the assay with HCT-15 colon; 95.5% in the assay with HT29 colon; 96.2% with SNB-75 CNS; 96.3% with SNB-19 CNS; 97.2% in the assay on U251 CNS; 90.2% in the assay on PC-3 prostate. The growth was 96.5% with SK-MEL-5 melanoma; 95.7% with UACC-62 melanoma; 93.6% with LOX IMVI melanoma; 96.7% in the assay with SK-MEL-28 melanoma; 89.9% with SK-MEL-2 melanoma; 96% in the assay with SN12C renal. The growth is 87.9% with UO-31 renal; 96% in the assay with TK-10 renal; 102% in the assay with ACHN renal; 103% with CAKI-1 renal; 98.1% in the assay with A498 renal; 94% in the assay on CCRF-CEM leukemia. Besides, the growth in the assay with MOLT-4 leukemia is 92.4%.

For `c1ccc(CN=C(NCc2ccccc2)NCc2ccccc2)cc1`, the growth was 79.7% in the assay with HCT-15 colon; 62.6% with HT29 colon; 59.3% in the assay on SNB-75 CNS; 68.1% in the assay on SNB-19 CNS; 51.9% with U251 CNS; 24.9% in the assay on PC-3 prostate. For the same compound, the growth in the assay with SK-MEL-5 melanoma was 35%; with UACC-62 melanoma, 63.8%; with LOX IMVI melanoma it was 59.8%; in the assay with SK-MEL-28 melanoma it was 98.8%; in the assay on SK-MEL-2 melanoma, 60.5%; with SN12C renal, 72.2%. The growth with UO-31 renal was 61.3%; in the assay with TK-10 renal, 58.6%; in the assay with CAKI-1 renal, 84.8%; with A498 renal it was 84.7%; in the assay with CCRF-CEM leukemia it was 65.5%; with MOLT-4 leukemia it was 70.7%.

Take `NS(=O)(=O)c1ccc(-n2nc(-c3ccc(Br)cc3)ccc2=O)cc1`: the growth in the assay on HCT-15 colon was 43% [100 µM]; in the assay on HT29 colon, 63.9% [100 µM]; in the assay with SNB-75 CNS, 8.35% [100 µM] (active); in the assay on SNB-19 CNS it was 36.5% [100 µM]; with U251 CNS, 11.2% [100 µM]; in the assay with PC-3 prostate, 78.2% [100 µM]. The growth was 65.1% [100 µM] with SK-MEL-5 melanoma; 53.6% [100 µM] with UACC-62 melanoma; 68.1% [100 µM] in the assay on LOX IMVI melanoma; 80.9% [100 µM] in the assay on SK-MEL-28 melanoma; 66.6% [100 µM] in the assay on SK-MEL-2 melanoma; 70.9% [100 µM] in the assay with SN12C renal. Besides, the growth in the assay with UO-31 renal was 89.2% [100 µM]; in the assay with TK-10 renal, 22.2% [100 µM]; in the assay with ACHN renal, 70.8% [100 µM]; in the assay with CAKI-1 renal it was 75.1% [100 µM]; in the assay with MOLT-4 leukemia, 92.6% [100 µM].

With `O=Nc1c2cccnc2n2nnc3ccc(Cl)cc3c12`, the growth with HCT-15 colon was 24.5%; in the assay with HT29 colon, 8.1% (active); in the assay with SNB-75 CNS, 63.4%; in the assay on SNB-19 CNS, 89.8%; in the assay with U251 CNS it was 50.6%; in the assay with PC-3 prostate, -26.9% (active). Besides, the growth in the assay with SK-MEL-5 melanoma was 96.2%; in the assay on UACC-62 melanoma, 73.5%; in the assay on LOX IMVI melanoma, 26.6%; with SK-MEL-28 melanoma it was 28.3%; in the assay with SK-MEL-2 melanoma, 57.1%; in the assay with SN12C renal, 56.5%. The growth is -37.4% (active) in the assay on UO-31 renal; 16.5% in the assay with TK-10 renal; -49.8% (active) in the assay on ACHN renal; 5.93% (active) in the assay with CAKI-1 renal; 88.3% in the assay with A498 renal; -60.5% (active) with CCRF-CEM leukemia. Further, the growth with MOLT-4 leukemia was -54.3% (active).
